Only a sample is shown.
aSyn UTR act = Activators via SNCA 5'UTR binding, MLPCN; alpha-synuclein 5'UTR reporter, activators screen; activity score, % (tested at 7.5 µM), hits read low; 300,000 tested, 7.1% active; AID 1814, 2009; in the data active = activity score below about -60%
The depositor's hits bear a star.

How did CCC(Oc1ccccc1)C(=O)Nc1ccc(-c2nnc(-c3ccco3)o2)cc1 (centres undefined) do in these assays?
aSyn UTR act: -97*

Results for Brc1cccc(OCCSc2ncccn2)c1 ?
aSyn UTR act: -69*

Results for CC1CN(C(=O)Nc2ccc3c(c2)OCO3)CC(C)O1 (centres undefined) ?
aSyn UTR act: -152*

What do the screens show for `Cc1cccc(N/N=C/c2ccc(C)s2)c1`?
aSyn UTR act: -180*

Results for NC(=O)c1c(NC(=S)Nc2ccccc2)sc2c1CCCC2 ?
aSyn UTR act: -67*

What do the screens show for `COc1ccccc1C(=O)Nc1nc2ccc(S(C)(=O)=O)cc2s1`?
aSyn UTR act: -118*

Results for Oc1c(CN2CCc3ccccc3C2)cc(Cl)c2cccnc12 ?
aSyn UTR act: 91

Results for O=C(/C=C/c1ccc(F)cc1)NCCC1=CCCCC1 ?
aSyn UTR act: -105*

How did O=C(N/N=C/C1CCCCC1)c1ccccn1 do in these assays?
aSyn UTR act: -116*

Results for Oc1c(-c2cc(-c3ccco3)[nH]n2)ccc2ccccc12 ?
aSyn UTR act: -170*

Results for COc1cccc(-c2nnc(-c3ccc(C(F)(F)F)cc3)o2)c1OC ?
aSyn UTR act: -125*

How did Cc1csc(NC(=O)c2ccc(Cl)cc2[N+](=O)[O-])n1 do in these assays?
aSyn UTR act: -92*

How did O=C(N/N=C/C=C\c1ccco1)c1cccs1 do in these assays?
aSyn UTR act: -152*

What do the screens show for `Cc1cccc2c1-c1sc(C(=O)NCCCN3CCCC(C)C3)cc1CO2` (centres undefined)?
aSyn UTR act: 69

Results for O=C1c2ccccc2C(=O)N1CCOc1ccccc1Br ?
aSyn UTR act: -71*

How did Cc1ccc(S(=O)(=O)CCC(=O)N(CCN2CCOCC2)c2nc3ccccc3s2)cc1 do in these assays?
aSyn UTR act: -75*

What do the screens show for `O=C(Cn1cnc2ccc(Cl)cc2c1=O)c1cccs1`?
aSyn UTR act: -136*

What do the screens show for `CN(C)c1ccc(N=Cc2nc(-c3ccccc3)oc2O)cc1`?
aSyn UTR act: -95*

What do the screens show for `CCCC1=[N+](CC(=O)c2ccccc2)CCn2c(C)ccc21`?
aSyn UTR act: -74*

Results for COc1ccc(NCc2nc3ccccc3n2C)cc1 ?
aSyn UTR act: -129*

Results for Cc1ccc(C(=O)Nc2ccc3cn[nH]c3c2)cc1S(=O)(=O)N1CCCCC1 ?
aSyn UTR act: -111*

Results for COCC(=O)Nc1c(C(=O)Nc2cccc(OC)c2)oc2ccccc12 ?
aSyn UTR act: -218*

How did Cc1ccc(-c2csc3nc(C)n(N)c(=O)c23)o1 do in these assays?
aSyn UTR act: -130*

Results for Cc1cccc(NC(=O)/C=C/c2ccc(Cl)cc2)n1 ?
aSyn UTR act: -158*

What do the screens show for `COc1ccc(Nc2oc(COc3ccc(Cl)cc3)nc2C#N)cc1`?
aSyn UTR act: 91

Results for CCc1c(C(=O)Nc2ccc(OC)cc2)[nH]c(C)c1C(C)=O ?
aSyn UTR act: -93*

How did C/C(=N\Nc1nc(-c2ccccn2)nc2ccccc12)c1ccc(F)cc1 do in these assays?
aSyn UTR act: 75

What do the screens show for `O=c1c2ccccc2c(-c2ccc(O)cc2)nn1-c1cccc(C(F)(F)F)c1`?
aSyn UTR act: 52

Results for CCCCSc1ncc(C(=O)OCC)c(N)n1 ?
aSyn UTR act: -140*

Results for CCCCCc1nc2c(C#N)c(-c3ccc(Cl)cc3)ccn2n1 ?
aSyn UTR act: -65*

What do the screens show for `COc1ccc(-c2csc(NC(=O)c3ccc(S(C)(=O)=O)cc3)n2)cc1`?
aSyn UTR act: -68*

Results for O=c1c2ccccc2oc2ccc(Oc3ccccc3)cc12 ?
aSyn UTR act: -123*

What do the screens show for `COC(=O)c1sc(NC(=O)c2cc3c(s2)CCCC3)nc1C`?
aSyn UTR act: -204*

How did CSc1ccc(/C=C/C(=O)c2ccc(O)cc2)cc1 do in these assays?
aSyn UTR act: -172*

What do the screens show for `CCCn1c(NC(=O)c2ccc([N+](=O)[O-])o2)nc2ccccc21`?
aSyn UTR act: -88*

Results for Cc1ccc(CNC(=O)Nc2cccc(C)c2)cc1 ?
aSyn UTR act: -117*

What do the screens show for `CCCCn1nnc(NC(=O)c2cc3ccccc3o2)n1`?
aSyn UTR act: -137*

How did Cc1cc(C(=O)CSc2nnnn2-c2ccccc2)c(C)n1CC1CCCO1 (centres undefined) do in these assays?
aSyn UTR act: -105*

What do the screens show for `CC1CCc2c(sc(/N=C/N(C)C)c2C#N)C1` (centres undefined)?
aSyn UTR act: -80*

What do the screens show for `Cc1ccc2oc(=O)c(/C=C(\O)c3ccccc3)nc2c1`?
aSyn UTR act: -79*

What do the screens show for `CCn1c(C)nc2cc(C(=O)N/N=C/c3ccccc3)ccc21`?
aSyn UTR act: -83*

Results for O=C(NCC(O)c1ccccc1)c1cccs1 (centres undefined) ?
aSyn UTR act: -136*

What do the screens show for `CC(=O)NCc1ccc(C(=O)CCl)s1`?
aSyn UTR act: -64*

Results for Cc1ccc(OC/C(=N\O)C(C)(C)C)c([N+](=O)[O-])c1 ?
aSyn UTR act: -77*

How did COCCOC(=O)c1[nH]c2c(c1C)C(=O)CC(c1ccccc1)C2 (centres undefined) do in these assays?
aSyn UTR act: 78

What do the screens show for `Nc1nc(-c2ccc(Cl)cc2)nnc1-c1ccc(Br)cc1`?
aSyn UTR act: -178*

How did Nc1c(-c2ccc(Cl)cc2)cnn1-c1cccc(C(F)(F)F)c1 do in these assays?
aSyn UTR act: -102*

Results for CCOC(=O)c1c(C)oc2c1c1c(c3ccccc32)OCN(CCCC(=O)O)C1 ?
aSyn UTR act: -108*

Results for Cc1ccc(C(=O)Nc2ccc(SC(F)F)cc2)s1 ?
aSyn UTR act: -161*

What do the screens show for `Clc1ccc(-n2ncc3c(N4CCCC4)ncnc32)cc1`?
aSyn UTR act: 92

What do the screens show for `Cc1nn(C)cc1C(=O)NNC(=S)Nc1ccccc1`?
aSyn UTR act: -110*

What do the screens show for `CN1N=C(/C=C/c2ccccc2)CCC1=O`?
aSyn UTR act: -134*

How did CCOc1ccc(-c2ccc(SC)nn2)cc1 do in these assays?
aSyn UTR act: 76

Results for CCCCOc1ccc(-c2cnc3ccccc3n2)cc1 ?
aSyn UTR act: 101

What do the screens show for `CCCCCCOc1ccc(/C(N)=N/O)cc1`?
aSyn UTR act: -173*

Results for CCN(CC)c1ccc(C(=O)NNC(=O)c2cccn2C)cc1 ?
aSyn UTR act: -115*

How did Cc1ccc(N=Cc2sccc2C)cc1C do in these assays?
aSyn UTR act: -111*

How did c1ccc2[nH]c(SCc3ccc(-c4nnco4)cc3)nc2c1 do in these assays?
aSyn UTR act: -142*

Results for Cc1ccc(-c2nc3ccc(NS(=O)(=O)c4ccccc4)cc3[nH]2)o1 ?
aSyn UTR act: -174*

What do the screens show for `COc1cc(CNc2ccc3[nH]c(=O)[nH]c3c2)ccc1OCc1ccccc1F`?
aSyn UTR act: -107*

How did COc1ccc(C(=S)Nc2ccc(N(C)C)cc2)cc1 do in these assays?
aSyn UTR act: -99*

Results for CCOC(=O)c1nn(-c2ccc3c(c2)OCO3)cc1O ?
aSyn UTR act: -144*

What do the screens show for `Cc1ccc(C(C)C)c(OCc2ccc(C(=O)N/N=C/c3ccc(O)cc3O)cc2)c1`?
aSyn UTR act: 96
